Source: PubChem BioAssay (NCI)
About 83,000 compounds went through this panel and 20% of them were active in at least one assay; those are over-represented in the sample as a whole.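 96-well plates, one dose, 48 hours. Percent growth reported; active if below 10.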 The source made the active and inactive calls.

These compounds were tested on SF-539 CNS (assay: NCI-60 one-dose screen, 48 h (100 = growth as untreated, 0 = no growth, -100 = all killed)). Conditions: 10 µM.

Question: With `Cc1cccc2cc(-c3cc(-c4ccccc4)nc(=S)[nH]3)c(Cl)nc12` as the compound, how does the growth read?
Answer: 82.1% (inactive)

Question: How did the growth turn out when `Cc1ccc(/C=C(\C#N)n2nnc3c(F)cccc32)cc1` was run?
Answer: -27.9% (active)

Question: For `COc1ccc2nc(Cl)c(-c3cc(-c4ccccc4)nc(=S)[nH]3)cc2c1`, which growth is on record?
Answer: 63.5% (inactive)

Question: For `Cc1ccc(C(=O)Nc2ccc(-n3c(C)nc4c(cnn4-c4ccccc4)c3=O)cc2)cc1`, which growth is on record?
Answer: 81.4% (inactive)

Question: `Cc1ccc(-c2ccc(SCC(=O)Nc3ccc(Cl)c(C(F)(F)F)c3)nn2)cc1` was tested. Which growth did it give?
Answer: -35.1% (active)

Question: With `O=C(COc1ccc(NC(=O)Nc2ccc(Cl)cc2)cc1)N=Nc1c(O)[nH]c2ccc([N+](=O)[O-])cc12` as the compound, how does the growth read?
Answer: 16.5% (inactive)

Question: How did the growth turn out when `Cc1nn(-c2ccccc2)c2ncn(CC(=O)N/N=C/c3c[nH]c4ccccc34)c(=O)c12` was run?
Answer: 84.6% (inactive)

Question: `S=c1nc(-c2ccccc2)cc(-c2cc3ccccc3nc2Cl)[nH]1` was tested. Which growth did it give?
Answer: 72.3% (inactive)

Question: With `Cc1ccc(C(=O)NCCCNc2nc(Nc3ccc(N4CCN(C)CC4)cc3)nc3ccsc23)cc1` as the compound, how does the growth read?
Answer: -89.9% (active)

Question: Which growth does the source give for `COc1ccc2nc(Cl)c(-c3cc(-c4ccccc4)nc(N)n3)cc2c1` here?
Answer: -45.6% (active)

Question: With `COc1cc(Cn2c(C(F)(F)F)cc3c(Cl)ncnc32)ccn1` as the compound, how does the growth read?
Answer: 59.9% (inactive)

Question: With `O=C1CCC(N2Cc3c(NCc4ccc(-c5ccccc5)cc4)cccc3C2=O)C(=O)N1` (configuration not stated) as the compound, how does the growth read?
Answer: 58.4% (inactive)

Question: For `O=c1nc(-c2ccccc2)cc(-c2cc3ccccc3nc2Cl)[nH]1`, which growth is on record?
Answer: -47.4% (active)

Question: For `Cc1nc2c(cnn2-c2ccccc2)c(=O)n1-c1ccc(NC(=O)c2ccc(F)cc2)cc1`, which growth is on record?
Answer: 85.5% (inactive)

Question: How did the growth turn out when `O=C(c1ccc([N+](=O)[O-])c([N+](=O)[O-])c1O)n1[nH]c(=O)c2ccccc2c1=O` was run?
Answer: 66.6% (inactive)

Question: `Cc1ccc(-c2cc(-c3cc4ccccc4nc3Cl)[nH]c(=S)n2)cc1` was tested. Which growth did it give?
Answer: 55.7% (inactive)

Question: `COc1ccc2nc(Cl)c(-c3cc(-c4ccccc4)nc(=O)[nH]3)cc2c1` was tested. Which growth did it give?
Answer: 11.3% (inactive)

Question: How did the growth turn out when `O=C(NO)c1ccc(CNc2nc(-c3ccccc3)c3ccccc3n2)cc1` was run?
Answer: 1.02% (active)

Question: How did the growth turn out when `Cc1ccc(NC(=O)c2ccc(-n3c(=O)[nH]c4ccccc4c3=O)cc2)cc1` was run?
Answer: 38% (inactive)

Question: With `Nc1nc(-c2ccccc2)cc(-c2cc3ccccc3nc2Cl)n1` as the compound, how does the growth read?
Answer: 78.5% (inactive)

Question: Which growth does the source give for `C=C1CC[C@H](C(=C)C)[C@H]2C=C(C)C(=O)C3=C(C(=O)[C@@](C)(O)C3)[C@H]12` here?
Answer: -98.4% (active)

Question: How did the growth turn out when `Cc1cccc2cc(-c3cc(-c4ccccc4)nc(=O)[nH]3)c(Cl)nc12` was run?
Answer: 78.1% (inactive)

Question: Which growth does the source give for `Cc1ccc(C(C)C)cc1NC(=O)c1ccccc1O` here?
Answer: 49.5% (inactive)

Question: Which growth does the source give for `O=C(Nc1ccccc1)Nc1nc2ccccc2s1` here?
Answer: 88.6% (inactive)

Question: With `NC1=NC(c2ccccc2Cl)N=C(Nc2nn[nH]n2)N1` (configuration not stated) as the compound, how does the growth read?
Answer: 103% (inactive)

Question: `C=C(C)[C@@H]1CC[C@]2(C)[C@H](CC=C3[C@@H]4CC(C)(C)CC[C@]4(C(=O)N4CCOCC4)CC[C@]32C)[C@@]1(C)CCCN` was tested. Which growth did it give?
Answer: -98.6% (active)

Question: How did the growth turn out when `Cc1ccc(-c2cc(-c3cc4ccccc4nc3Cl)[nH]c(=O)n2)cc1` was run?
Answer: -42.6% (active)

Question: How did the growth turn out when `O=C1Nc2cc(Cl)ccc2/C1=C/c1cccc(OCc2ccccc2)c1` was run?
Answer: -56.8% (active)

Question: For `O=C1Nc2ccc(Cl)cc2/C1=C/c1cccc(OCc2ccccc2)c1`, which growth is on record?
Answer: 35.3% (inactive)

Question: `O=C1Nc2ccc(Cl)cc2/C1=C/c1ccc(OCc2ccc(Br)cc2F)cc1` was tested. Which growth did it give?
Answer: 33.3% (inactive)

Question: How did the growth turn out when `O=c1[nH]n(C(=S)N/N=C/c2ccc(F)cc2)c(=O)c2ccccc12` was run?
Answer: -50.9% (active)

Question: With `O=C1Nc2cc(Cl)ccc2/C1=C/c1ccc(OCc2ccc(Br)cc2F)cc1` as the compound, how does the growth read?
Answer: -92% (active)

Question: With `CN1CCc2c(sc3ncnc(N/N=C/c4cn(-c5ccccc5)nc4-c4ccc(Br)cc4)c23)C1` as the compound, how does the growth read?
Answer: 15.7% (inactive)

Question: Which growth does the source give for `COc1ccc(C=CC(=O)c2ccc(-n3c(C)nc4c(cnn4-c4ccccc4)c3=O)cc2)cc1` here?
Answer: 77.6% (inactive)

Question: `O=C1Nc2cc(Cl)ccc2/C1=C/c1cccc(OCc2ccc(Br)cc2F)c1` was tested. Which growth did it give?
Answer: -6.14% (active)

Question: For `O=C1Nc2ccc(F)cc2/C1=C/c1cccc(OCc2ccccc2)c1`, which growth is on record?
Answer: 19.8% (inactive)

Question: With `O=C(CSc1ccc(-c2ccc(Cl)cc2)nn1)Nc1ccc(Cl)c(C(F)(F)F)c1` as the compound, how does the growth read?
Answer: 60.7% (inactive)
